Screening data: PubChem, National Center for Advancing Translational Sciences (NCATS)
Hits are enriched below; roughly 10% of the tested compounds scored in any of these assays.
RORg inh – blocks mouse ROR gamma transcriptional activity. P51450. Drosophila S2 Gal4-RORgamma UAS-luciferase reporter, 20 h. Potency, µM (top dose mostly 53.6 µM), without a hit: top-dose activity change, negative = inhibition, most hits filed as inhibitors. 5.4% of 310,000 active. AID 2551; further: on the % scale 0 is the no-effect control and ±100 the full control effect; nearly all actives have a fitted effect of over 60% in size
Target sequence (P51450 whole entry, looked up, the tested form may be a part): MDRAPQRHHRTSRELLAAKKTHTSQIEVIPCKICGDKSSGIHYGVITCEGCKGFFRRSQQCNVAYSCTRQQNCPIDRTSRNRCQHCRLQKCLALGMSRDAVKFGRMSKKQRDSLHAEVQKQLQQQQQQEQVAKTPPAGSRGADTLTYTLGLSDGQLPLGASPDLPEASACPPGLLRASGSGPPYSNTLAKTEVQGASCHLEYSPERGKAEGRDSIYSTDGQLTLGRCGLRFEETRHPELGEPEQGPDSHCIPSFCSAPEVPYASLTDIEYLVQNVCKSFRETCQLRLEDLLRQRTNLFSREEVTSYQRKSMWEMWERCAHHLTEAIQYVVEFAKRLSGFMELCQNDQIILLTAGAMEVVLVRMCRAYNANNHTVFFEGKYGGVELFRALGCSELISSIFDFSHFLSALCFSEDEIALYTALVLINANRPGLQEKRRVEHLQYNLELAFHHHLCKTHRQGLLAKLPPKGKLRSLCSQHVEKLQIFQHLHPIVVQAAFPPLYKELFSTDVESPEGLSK
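Drosophila S2 cells stably expressing Gal4-DBD/mouse RORγ fusion under metallothionein promoter plus UAS-luciferase; compound 1 h, then 700 uM CuSO4 induction for 20 h at ambient temperature; inhibition read as reduced luminescence.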
Gal4-VP16 FLuc – counter-screen for ROR gamma inhibitors: Gal4-VP16 reporter; Potency, µM (series often up to 53.6 µM), for inactives: at the highest dose activity, negative = inhibition, usual class: inhibitors; Drosophila S2 Gal4-VP16 UAS-luciferase, luminescence, 20 h; 3.5% of 310,000 active; AID 2546;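 further: Gal4-VP16 expression switched on by copper sulfate through the metallothionein promoter; on the % scale 0 is the no-effect control and ±100 the full control effect; nearly all actives have a fitted effect of over 50% in size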
MCF10A rereplic – DNA re-replication induction in MCF 10a cells. Potency, µM (doses to about 46.1 µM), for inactives: at the highest dose activity, positive = re-replication, usual class: activators. MCF 10A DNA re-replication, Hoechst nuclear intensity, 48 h. 2.9% of 350,000 active; further: % of control where 0% means no effect; nearly all actives have a fitted effect of over 50% in size
ELG1 repair inh – blocks ELG1-dependent DNA repair in HEK293T cells. Potency, µM (highest dose often 46.1 µM), for the others: at the highest dose activity change, negative = inhibition, usual class: inhibitors. HEK293T ELG1-luciferase reporter, luminescence, 16 h; DNA damage induced by 5-fluorouridine. 2.3% of 330,000 active; further: on the % scale 0 is the no-effect control and ±100 the full control effect; nearly all actives have a fitted effect of over 55% in size
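Reporter activity after DNA damage by 5-fluorouridine is monitored. Compound-treated cells incubate 16 hr at 37 °C, then ONE-Glo is added for 30 min before luminescence reading.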
SW480 rerep – induces DNA re-replication in SW480 colon adenocarcinoma cells; SW480 DNA re-replication, Hoechst DNA content imaging, 48 h; Potency, µM (doses to about 46.1 µM), without a hit: at the highest dose re-replication activation, most hits filed as activators; 1.8% of 340,000 active; AID 624297; further: % of control where 0% means no effect; nearly all actives have a fitted effect of over 55% in size
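Cells (250 per well) received 23 nL compound or DMSO by pin tool and were kept 48 hr at 37 C, 5% CO2. Nuclei were then stained with Hoechst for 40 min and scanned for DNA content.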
Starred values were filed as active, the others as inactive; [ ] = dose if it differs, or a comment. The call rests on the fitted dose curve; in most records, active means well fitted curve in the direction sought with a large enough effect; inconclusive means small, poorly fitted or top-dose-only effect, or another doubt; inactive means no such curve, though single readings can be large; an effect the other way counts as inactive or inconclusive. Potency means the concentration at half of the fitted maximal effect.

CCc1cccc2c(C(=O)CN3C(=O)NC4(CCc5ccccc54)C3=O)c[nH]c12 (configuration not stated) was read as MCF10A rereplic 14.6µM*, ELG1 repair inh 7.7% and SW480 rerep inconclusive.
For O=C1C=C(c2cccc3c2Oc2ccccc2S3)C[C@@H](c2ccc(Cl)cc2)C1 the results were MCF10A rereplic -13.5%, ELG1 repair inh 20.6µM* and SW480 rerep 8.6%.
For O=C(NC(=S)N1CCCC1)c1ccccc1 the results were RORg inh 3.98µM*, Gal4-VP16 FLuc 7.08µM*, MCF10A rereplic inconclusive, ELG1 repair inh 0.0% and SW480 rerep -1.6%.
`COCCn1c(SCC(=O)N2CCCC2)nc2c([nH]c3ccccc32)c1=O` gave RORg inh -13.6%, Gal4-VP16 FLuc -0.3%, MCF10A rereplic -30.5%, ELG1 repair inh 3.7% and SW480 rerep 4.4%.
CSc1ccccc1-c1nnc(NC(=O)Cc2ccccc2)o1 was read as RORg inh 1µM*, Gal4-VP16 FLuc 2.51µM*, MCF10A rereplic -0.4%, ELG1 repair inh -6.8% and SW480 rerep -32.8%.
For COC(=O)CSc1nnc(CNC(=O)c2ccccc2F)n1-c1ccccc1 the results were RORg inh -9.0%, Gal4-VP16 FLuc 8.6%, MCF10A rereplic -1.8%, ELG1 repair inh -6.7% and SW480 rerep 1.9%.
S=C(NCc1ccc(Cl)cc1Cl)NC1CCCCC1 was read as RORg inh 5.62µM*, Gal4-VP16 FLuc 15.8µM*, MCF10A rereplic inconclusive, ELG1 repair inh inconclusive and SW480 rerep 9.0%.
C=CCN(C(=O)c1cccc(C(F)(F)F)c1)C1(C(=O)Nc2ccccc2)CCN(C(C)C)CC1 was read as RORg inh 2.6%, Gal4-VP16 FLuc -10.1%, MCF10A rereplic 7.4%, ELG1 repair inh 0.0% and SW480 rerep 2.6%.
Screening O=C(NNC(=O)C12CC3CC(CC(C3)C1)C2)c1ccccn1 returned RORg inh 0.501µM*, Gal4-VP16 FLuc 4.47µM*, MCF10A rereplic inconclusive, ELG1 repair inh inconclusive and SW480 rerep inconclusive.
For CCn1nc(C)c(/C=N/NC(=O)Cn2nccc2C)c1C the results were RORg inh 1.4%, Gal4-VP16 FLuc -6.0%, MCF10A rereplic 8.3%, ELG1 repair inh inconclusive and SW480 rerep -2.7%.
For C=CCc1cccc(/C=N/NC(=O)CCC(=O)Nc2ccc(F)cc2)c1O the results were RORg inh 1µM*, Gal4-VP16 FLuc 1µM*, MCF10A rereplic 17.6%, ELG1 repair inh inconclusive and SW480 rerep inconclusive.
Screening CCOC(=O)N/N=C/c1ccc(N(CC)CC)cc1O returned RORg inh inconclusive, Gal4-VP16 FLuc inconclusive, MCF10A rereplic 23.1µM*, ELG1 repair inh inconclusive and SW480 rerep 16.4µM*.
COc1ccccc1/C=C(/NC(=O)c1ccccc1)C(=O)NCCCn1ccnc1 was read as RORg inh 12.7%, Gal4-VP16 FLuc -3.3%, MCF10A rereplic 6.5%, ELG1 repair inh inconclusive and SW480 rerep -19.7%.
N#Cc1c(N)c(C#N)c(-c2ccc(O)cc2)c2c1CCCC2 was read as RORg inh -0.8%[10 µM], Gal4-VP16 FLuc inconclusive, MCF10A rereplic inconclusive, ELG1 repair inh inconclusive and SW480 rerep 1.2%.
COc1ccccc1C1=NOC(COc2ccc3c(C)cc(=O)oc3c2)C1 (configuration not stated) was read as RORg inh 27.8%, Gal4-VP16 FLuc 3.1%, MCF10A rereplic 1.64µM*, ELG1 repair inh -10.6% and SW480 rerep 8.2µM*.
CC1(C)Cc2c(sc3nc(-c4cccs4)n(N)c(=O)c23)CO1 was read as RORg inh inconclusive, Gal4-VP16 FLuc 15.8µM*, MCF10A rereplic inconclusive, ELG1 repair inh inconclusive and SW480 rerep inconclusive.
`Oc1ccc(O)c(Cc2nc3ccccc3s2)c1` gave RORg inh 7.08µM*, Gal4-VP16 FLuc 25.1µM*, MCF10A rereplic inconclusive, ELG1 repair inh inconclusive and SW480 rerep inconclusive.
`COc1cc(/C=C2\SC(=Nc3ccccc3)NC2=O)cc(Cl)c1O` gave RORg inh -22.5%, Gal4-VP16 FLuc -1.1%, MCF10A rereplic 20.6µM*, ELG1 repair inh 1.8% and SW480 rerep inconclusive.
